Experimental data: PubChem BioAssay (Tox21)
Inconclusive results are not listed. Calls of active or inactive are those of the source. Unless noted, calls come from the whole dose curve.

Columns and labels:
[1] = target: KiSS-1 receptor (Homo sapiens) (UniProt Q969F8); experiment: Human kisspeptin (KISS1R) small molecule agonists, calcium flux assay in KISS1R-HEK293 cells (AID 1920064; active = well fitted activation curve with a large enough effect in the repeat runs)
How it was run: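 Intracellular calcium mobilization in KISS1R-HEK293 cells was recorded by fluorescence (Ex/Em 480/540) for 3 min following compound addition to cells pre-loaded 1 h with calcium dye.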

[2] = G protein-coupled receptor (GPCR) small molecule agonists, calcium flux assay: HEK293 wild type cell line counter screen (AID 1920065)
How it was run: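 In this agonist-mode screen, ATP is the positive control and DMSO the vehicle. Cells grow 18 h before a 1 h dye incubation at 37 C; signal is taken at Ex/Em 480/540 over 3 min.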

[3] = p53 small molecule agonists, cell-based qHTS assay with human liver microsomes (AID 1963577)
How it was run: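 p53RE-bla reporter cells were pre-incubated 5 h at 37 C, then treated with compounds plus human liver microsomes (0.5 mg/mL final) and NADPH (0.5 mg/mL final) for 16 h at 37 C. Beta-lactamase activity was read by LiveBLAzer fluorescence after 2 h at room temperature.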

[4] = p53 small molecule agonists, cell-based qHTS assay with rat liver microsomes (AID 1963578)
How it was run: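 p53RE-bla cells were exposed to compounds together with rat liver microsomes (0.5 mg/mL final) and NADPH (0.5 mg/mL final) for 16 h at 37 C, then read by LiveBLAzer beta-lactamase fluorescence after 2 h at room temperature.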

[5] = p53 small molecule agonists, cell-based qHTS assay with human liver microsomes: qHTS cell viability counter screen (AID 1963579); note: nearly all actives have a fitted effect of over 45% in size
How it was run: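 p53RE-bla cells (4,000/well) were pre-incubated 5 h at 37 C, then given compounds in DMSO plus human liver microsomes (0.5 mg/mL final) and NADPH (0.5 mg/mL final) for 16 h at 37 C. Viability was read by CellTiter-Glo luminescence.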

[6] = p53 small molecule agonists, cell-based qHTS assay with rat liver microsomes: qHTS cell viability counter screen (AID 1963580); note: nearly all actives have a fitted effect of over 45% in size
How it was run: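 In HCT-116 cells carrying a p53 response element-bla reporter, compounds were metabolically activated in situ by rat liver microsomes with NADPH over 16 h. Cell ATP content then served as the cytotoxicity measure.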

[7] = p53 small molecule agonists, cell-based qHTS assay: qHTS cell viability counter screen (AID 1963581); note: nearly all actives have a fitted effect of over 45% in size
How it was run: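 Compounds are pinned onto HCT-116 p53RE-bla cells and left 16 h at 37 C. Following the reporter FRET read, ATP is quantified by CellTiter-Glo luminescence after 30 min at room temperature.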

[8] = target: 5-hydroxytryptamine receptor 2A (Homo sapiens) (UniProt P28223); experiment: 5-hydroxytryptamine receptor 2A (HTR2A) small molecule antagonists, cell-based qHTS assay (AID 1963586); note: nearly all actives have a fitted effect of over 45% in size
Sequence of 5-hydroxytryptamine receptor 2A (Homo sapiens) (P28223 whole entry, looked up): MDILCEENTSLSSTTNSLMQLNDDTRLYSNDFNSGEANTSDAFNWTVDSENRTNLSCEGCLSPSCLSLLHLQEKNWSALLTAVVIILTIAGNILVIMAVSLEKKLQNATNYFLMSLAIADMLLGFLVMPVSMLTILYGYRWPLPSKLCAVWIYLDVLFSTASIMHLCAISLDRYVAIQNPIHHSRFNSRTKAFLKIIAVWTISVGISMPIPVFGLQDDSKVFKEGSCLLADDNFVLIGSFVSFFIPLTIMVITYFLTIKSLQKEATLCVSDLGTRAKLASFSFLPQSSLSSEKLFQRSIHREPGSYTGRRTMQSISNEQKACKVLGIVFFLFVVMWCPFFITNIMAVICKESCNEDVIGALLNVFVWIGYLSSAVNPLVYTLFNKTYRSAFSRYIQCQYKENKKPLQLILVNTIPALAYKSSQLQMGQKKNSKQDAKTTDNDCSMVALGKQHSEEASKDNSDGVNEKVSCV
How it was run: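 Antagonist-mode intracellular calcium assay: DOI (4 nM) added after 5 min compound pre-incubation at room temperature to dye-loaded HTR2A-CHO cells. Fluorescence followed for 3 min, sampled every second.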

[9] = target: 5-hydroxytryptamine receptor 2A (Homo sapiens) (UniProt P28223); experiment: 5-hydroxytryptamine receptor 2A (HTR2A) small molecule agonists, cell-based qHTS assay (AID 1963587); note: nearly all actives have a fitted effect of over 30% in size
How it was run: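 HTR2A-CHO cells, plated 18 h at 37 C/5% CO2, dye-loaded 1 h at 37 C; compounds in DMSO added by pin tool (agonist mode). Intracellular calcium flux read as kinetic fluorescence on FDSS over 2 min at 1 s intervals.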

[10] = target: Muscarinic acetylcholine receptor M1 (Homo sapiens) (UniProt P11229); experiment: Cholinergic receptor muscarinic 1 (CHRM1) small molecule antagonists, cell-based qHTS assay (AID 1963588); note: nearly all actives have a fitted effect of over 40% in size
Sequence of Muscarinic acetylcholine receptor M1 (Homo sapiens) (P11229 whole entry, looked up): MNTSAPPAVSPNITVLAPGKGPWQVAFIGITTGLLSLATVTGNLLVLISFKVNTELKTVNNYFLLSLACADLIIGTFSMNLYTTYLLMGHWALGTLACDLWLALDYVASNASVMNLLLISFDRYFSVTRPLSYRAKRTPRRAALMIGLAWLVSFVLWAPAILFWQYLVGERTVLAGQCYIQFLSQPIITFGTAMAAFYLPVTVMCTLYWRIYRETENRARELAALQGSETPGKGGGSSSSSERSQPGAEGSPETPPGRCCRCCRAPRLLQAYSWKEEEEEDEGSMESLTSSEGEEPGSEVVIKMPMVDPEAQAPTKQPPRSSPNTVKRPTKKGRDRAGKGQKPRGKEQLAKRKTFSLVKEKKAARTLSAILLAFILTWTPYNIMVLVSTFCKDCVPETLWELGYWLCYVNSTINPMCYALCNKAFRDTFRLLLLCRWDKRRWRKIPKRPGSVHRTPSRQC
How it was run: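 CHRM1-CHO calcium-flux assay, antagonist mode. Cells were seeded 18 h, dye-loaded 1 h at 37 C and given compound for 5 min at RT, then acetylcholine was added at 50nM. FDSS fluorescence was read 3 min; 15 concentrations, three runs.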

[11] = target: Muscarinic acetylcholine receptor M1 (Homo sapiens) (UniProt P11229); experiment: Cholinergic receptor muscarinic 1 (CHRM1) small molecule agonists, cell-based qHTS assay (AID 1963589); note: nearly all actives have a fitted effect of over 35% in size
How it was run: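 Stable CHRM1-CHO cells (human receptor) were incubated 18 h, dye-loaded for 1 h at 37 C and exposed to test compounds for agonist activity, with calcium-dependent fluorescence followed kinetically.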

[12] = cAMP Responsive Elements (CRE) small molecule antagonists, cell-based qHTS assay (AID 1963591; active = well fitted inhibition curve with a large enough effect in the signal ratio in the repeat runs, not every such curve was filed as active; the % refers to the signal ratio)
How it was run: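 qHTS in CRE-bla HEK 293T cells: compound in DMSO, then 0.25 uM NKH477 (final), 3 h at 37 °C/5% CO2; beta-lactamase FRET read-out after 2 h substrate incubation.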

[13] = target: Beta-2 adrenergic receptor (Homo sapiens) (UniProt P07550); experiment: Adrenergic beta2 receptor (ADRB2) small molecule antagonists, cell-based qHTS assay (AID 1963592); note: series mostly up to about 92 µM; nearly all actives have a fitted effect of over 50% in size
Sequence of Beta-2 adrenergic receptor (Homo sapiens) (P07550 whole entry, looked up): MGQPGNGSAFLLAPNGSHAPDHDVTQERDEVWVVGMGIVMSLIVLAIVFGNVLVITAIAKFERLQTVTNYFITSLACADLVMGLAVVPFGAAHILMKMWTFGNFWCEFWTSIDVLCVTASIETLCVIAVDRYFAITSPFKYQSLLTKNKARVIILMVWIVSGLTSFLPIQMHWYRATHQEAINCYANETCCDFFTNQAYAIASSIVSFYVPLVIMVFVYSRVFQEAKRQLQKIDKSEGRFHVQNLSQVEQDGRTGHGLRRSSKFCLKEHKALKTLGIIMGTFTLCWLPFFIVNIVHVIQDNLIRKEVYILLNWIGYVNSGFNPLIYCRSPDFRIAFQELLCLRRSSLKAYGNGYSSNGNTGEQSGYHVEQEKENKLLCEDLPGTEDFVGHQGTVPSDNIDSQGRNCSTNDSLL
How it was run: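 Cells (CHO, stable ADRB2 overexpression) incubated 18-20hr at 37C; compounds added from DMSO; agonist mix (1nM isoproterenol, 100uM IBMX, 25uM Ro-20-1724) added; 0.5hr RT; d2-cAMP and anti-cAMP-cryptate added; 1hr RT; 665/615 nm read.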

[14] = target: D(2) dopamine receptor (Homo sapiens) (UniProt P14416); experiment: Dopamine D2 receptor (DRD2) small molecule agonists, cell-based qHTS assay (AID 1963594); note: nearly all actives have a fitted effect of over 35% in size
Sequence of D(2) dopamine receptor (Homo sapiens) (P14416 whole entry, looked up): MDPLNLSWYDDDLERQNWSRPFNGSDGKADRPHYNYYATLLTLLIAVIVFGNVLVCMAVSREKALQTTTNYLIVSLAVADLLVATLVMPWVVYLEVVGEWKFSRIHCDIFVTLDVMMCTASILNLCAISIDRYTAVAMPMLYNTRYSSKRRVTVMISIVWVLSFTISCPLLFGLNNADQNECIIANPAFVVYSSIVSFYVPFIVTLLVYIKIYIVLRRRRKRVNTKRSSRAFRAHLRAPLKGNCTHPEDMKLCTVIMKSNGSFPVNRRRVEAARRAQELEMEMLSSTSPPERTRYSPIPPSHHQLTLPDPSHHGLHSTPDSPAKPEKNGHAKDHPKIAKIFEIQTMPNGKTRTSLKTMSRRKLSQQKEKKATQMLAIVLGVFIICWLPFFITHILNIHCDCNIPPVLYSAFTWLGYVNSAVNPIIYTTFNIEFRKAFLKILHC
How it was run: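 HEK293 cells stably expressing DRD2 were cultured 24 h at 37 C, then given Ro20-1724 (0.1 mM final) and compounds for 10 min at room temperature. NKH477 (200nM) was then added for 30 min. cAMP was read by HTRF.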

[15] = target: D(2) dopamine receptor (Homo sapiens) (UniProt P14416); experiment: Dopamine D2 receptor (DRD2) small molecule antagonists, cell-based qHTS assay (AID 1963595; active = well fitted inhibition curve with a large enough effect in the signal ratio in the repeat runs, with a control signal flat; the % refers to the signal ratio)
How it was run: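 Stable D2 receptor HEK293 line, 24 h after seeding. Compound preincubated 10 min, then quinpirole (12 nM) with forskolin analogue NKH477 (200 nM), 30 min, room temperature. Detection by time-resolved FRET of cAMP.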

[16] = target: Gonadotropin-releasing hormone receptor (Homo sapiens) (UniProt P30968); experiment: Human gonadotropin-releasing hormone receptor (GnRHR) small molecule agonists, calcium flux assay in GnRHR-HEK293 cells (AID 1920063); note: nearly all actives have a fitted effect of over 35% in size
Sequence of Gonadotropin-releasing hormone receptor (Homo sapiens) (P30968 whole entry, looked up): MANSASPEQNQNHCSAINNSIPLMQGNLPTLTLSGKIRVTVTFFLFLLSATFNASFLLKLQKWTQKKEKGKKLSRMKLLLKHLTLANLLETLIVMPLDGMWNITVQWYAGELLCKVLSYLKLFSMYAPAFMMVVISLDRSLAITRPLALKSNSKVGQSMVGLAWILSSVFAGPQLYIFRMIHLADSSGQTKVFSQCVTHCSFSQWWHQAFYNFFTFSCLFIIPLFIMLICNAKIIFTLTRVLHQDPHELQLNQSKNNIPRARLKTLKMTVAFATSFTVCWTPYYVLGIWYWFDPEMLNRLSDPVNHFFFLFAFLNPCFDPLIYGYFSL
How it was run: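 Tox21-format agonist screen using human GnRHR-expressing HEK293 cells and a fluorescent calcium dye; kinetic 3-min fluorescence reading after compound addition, 15-point concentration series run in triplicate.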

[17] = target: Beta-2 adrenergic receptor (Homo sapiens) (UniProt P07550); experiment: Adrenergic beta2 receptor (ADRB2) small molecule agonists, cell-based qHTS assay (AID 1963593);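 note: CHO cells stably overexpressing human ADRB2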
How it was run: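 CHO cells stably over-expressing ADRB2 were plated overnight at 37C, then dosed with compounds plus a stimulation mix containing 100uM IBMX and 25uM Ro-20-1724 for 0.5hr at room temperature. cAMP was measured by HTRF competition, 1hr.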

[18] = p53 small molecule agonists, cell-based qHTS assay (AID 1963582; active = well fitted activation curve with a large enough effect in the signal ratio in the repeat runs, not every such curve was filed as active; the % refers to the signal ratio)
How it was run: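 Agonist activity was scored from beta-lactamase FRET fluorescence in p53RE-bla cells treated 16 h at 37 C with compounds in DMSO, substrate incubation being 2 h at room temperature.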

[19] = cAMP Responsive Elements (CRE) small molecule agonists, cell-based qHTS assay (AID 1963590)
How it was run: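 FRET-based beta-lactamase readout (LiveBLAzer B/G, 2 h RT) quantified CRE activation in HEK 293T CRE-bla cells after 3 h treatment with DMSO-dissolved compounds.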

Measured: Potency

Sequence of KiSS-1 receptor (Homo sapiens) (Q969F8 whole entry, looked up): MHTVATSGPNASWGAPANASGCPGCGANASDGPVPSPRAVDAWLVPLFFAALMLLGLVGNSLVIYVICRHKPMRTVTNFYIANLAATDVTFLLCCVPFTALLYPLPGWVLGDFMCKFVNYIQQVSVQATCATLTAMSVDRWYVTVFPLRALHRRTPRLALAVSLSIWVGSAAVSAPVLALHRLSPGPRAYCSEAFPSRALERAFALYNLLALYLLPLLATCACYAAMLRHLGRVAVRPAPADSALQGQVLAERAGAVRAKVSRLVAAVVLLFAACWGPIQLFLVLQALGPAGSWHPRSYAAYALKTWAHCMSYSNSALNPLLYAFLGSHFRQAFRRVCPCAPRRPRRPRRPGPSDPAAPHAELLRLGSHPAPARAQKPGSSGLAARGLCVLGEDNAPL

O=C(Nc1ccc2c(c1)Cc1ccccc1-2)C(F)(F)F
inactive: [1] | [2] | [3] | [4] | [5] | [6] | [7] | [8] | [9] | [10] | [11] | [12] | [13] | [14] | [15]

CC(C)(C)c1ccc(C(O)CCCN2CCC(C(O)(c3ccccc3)c3ccccc3)CC2)cc1 (stereo not drawn)
inactive: [16] | [2] | [12] | [13] | [17] | [14] | [15]

c1ccc(-c2ccccc2-c2ccccc2)cc1
inactive: [1] | [2] | [3] | [4] | [18] | [8] | [10] | [11] | [12] | [13] | [14] | [15]

CCCCCC(C)OC(=O)COc1ccc(Cl)c2cccnc12 (stereo not drawn)
inactive: [1] | [2] | [3] | [5] | [6] | [18] | [8] | [9] | [10] | [11] | [12] | [13] | [17] | [14] | [15]

CC[C@@H]([C@H](C)O)n1ncn(-c2ccc(N3CCN(c4ccc(OC[C@@H]5CO[C@@](Cn6cncn6)(c6ccc(F)cc6F)C5)cc4)CC3)cc2)c1=O
inactive: [16] | [3] | [4] | [5] | [6] | [7] | [8] | [9] | [10] | [11] | [13] | [17] | [14] | [15]

CCN(Cc1ccncc1)C(=O)C(CO)c1ccccc1 (stereo not drawn)
inactive: [16] | [3] | [4] | [5] | [6] | [7] | [18] | [19] | [12] | [13] | [17] | [14]

O=C1Cc2ccccc2C1
inactive: [8] | [9] | [10] | [11] | [13] | [14] | [15]

CS(=O)(=O)c1ccc([C@@H](CC2CCCC2)C(=O)Nc2cnccn2)cc1Cl
inactive: [9] | [10] | [13] | [17] | [14] | [15]
